We go through 40 molecules from PubChem BioAssay (Tox21).

SMILES strings stand for the structures. “And” between values parts separate entries of the source, which are not always exact repeats. Equal entries are not always repeated. Records with an inconclusive call do not appear. Entries that show only a call come without a potency. The source made the active and inactive calls. Calls come from the whole dose curve; as a rule, active = well fitted cell-killing curve with a large enough effect in the repeat runs; inconclusive = weak or mixed curves; inactive = no such curve, though single readings can be large or run the other way.
Potency is the fitted concentration of half-maximal effect.

This assay can be described thus: qHTS assay to identify small molecule agonists of the peroxisome proliferator-activated receptor delta (PPARd) signaling pathway - cell viability counter screen (AID 743211). Note: nearly all actives have a fitted effect of over 55% in size. To be noted: PPARd-bla HEK293H viability, CellTiter-Glo luminescence, 17 h; series mostly up to 62.6 µM. The source says: U.S. Tox21 Program National Center for Advancing Translational Sciences [NCATS] NIH Chemical Genomics Center [NCGC] U.S. Environmental Protection Agency [EPA] National Institutes of Environmental Health Sciences [NIEHS] National Toxicology Program [NTP] U.S. Food and Drug Administration [FDA] Tox21 Assay Overview: The peroxisome proliferator-activated receptors (PPARs) are lipid-activated transcription factors of the nuclear receptor superfamily with three distinct subtypes namely PPAR alpha, PPAR delta (PPARd) and PPAR gamma. All these subtypes heterodimerizes with Retinoid X receptor (RXR) and have different physiological functions. […] To identify the compounds that activate PPAR-delta signaling, GeneBLAzer PPAR delta UAS-bla HEK293H cell line (Invitrogen, Carlsbad, CA, USA) containing a beta-lactamase reporter gene under the control of an Upstream Activator Sequence (UAS) was used to screen the Tox21 compound library. The cytotoxicity of the Tox21 compound library against the PPARd-bla cell line was tested in parallel by measuring the cell viability using CellTiter-Glo assay (Promega, Madison, WI) in the same wells.
Tox21 Assay Protocol Summary: PPARd-bla cells were dispensed at 3000 cells/6uL/well in 1536-well black wall/clear bottom plates using a Multidrop Combi (Thermo Fisher Scientific, Waltham, MA) dispenser. After the assay plates were incubated at 37 C and 5% CO2 for 5 h, 23 nL of compounds dissolved in DMSO, positive controls or DMSO only was transferred to the assay plate by a Pintool station (Kalypsys, San Diego, CA). The assay plates were incubated at 37C for 17 h. After 1 uL of LiveBLAzerTM B/G FRET substrate was added using a Bioraptr Flying Reagent Dispenser (FRD) workstation (Beckman Coulter, Indianapolis, IN, USA), the plates were incubated at room temperature for 2 h, and fluorescence intensity was measured by an Envision plate reader (PerkinElmer, Shelton, CT). For cell viability readout that measures cytotoxicity, 3 ul/well of CellTiter-Glo reagent was added into the assay plates using a Bioraptr FRD. After 30 min incubation at room temperature, the luminescence intensity in the plates was measured using a ViewLux plate reader (PerkinElmer).
(qHTS replaces the single test concentration by a dilution series.)
Regarding `c1ccc2cc(Nc3ccc(Nc4ccc5ccccc5c4)cc3)ccc2c1`, the Potency result is “inactive”. In the case of `O=S(=O)(O)c1ccc(O)cc1`, the Potency result was “inactive”.

`O=C1OC2(c3cc(Br)c(O)c(Br)c3Oc3c2cc(Br)c(O)c3Br)c2c(Cl)c(Cl)c(Cl)c(Cl)c21`: the Potency entry is “inactive”.

In the case of `CCCCC(CC)COCC1CO1` (stereo not given), the Potency entry is “inactive”. As for `Cc1c(OCC(F)(F)F)ccnc1CS(=O)c1nc2ccccc2[nH]1` (stereo not given), the entry is “inactive”; as for `OCCO`, “inactive”; as for `COc1ccc(OC)c(C(O)CNC(=O)CN)c1` (stereo not given), “inactive”. As for `C=CC(C)(CCC=C(C)C)OC(C)=O` (stereo not given), the entry is “inactive”. Next, `COC(=O)c1ccccc1`: “inactive”; `Cc1cccc(C(=O)O)c1`: “inactive”; `OC[C@H]1O[C@@H]2O[C@H]3[C@H](O)[C@@H](O)[C@@H](O[C@H]4[C@H](O)[C@@H](O)[C@@H](O[C@H]5[C@H](O)[C@@H](O)[C@@H](O[C@H]6[C@H](O)[C@@H](O)[C@@H](O[C@H]7[C@H](O)[C@@H](O)[C@@H](O[C@H]8[C@H](O)[C@@H](O)[C@@H](O[C@H]1[C@H](O)[C@H]2O)O[C@@H]8CO)O[C@@H]7CO)O[C@@H]6CO)O[C@@H]5CO)O[C@@H]4CO)O[C@@H]3CO`: “inactive”.

As to `C[C@]12CCC(=O)C=C1CC[C@@H]1[C@@H]2C(=O)C[C@@]2(C)[C@H]1CC[C@]2(O)C(=O)CO`, the Potency entry was “inactive”. As for `C=C(C)C1CC=C(C)CC1` (stereo not given), the entry is “inactive”; as for `CN1C(C(=O)Nc2ccccn2)=C(O)c2ccccc2S1(=O)=O`, “inactive”.

With `O=C(/C=C/C=C/c1ccc2c(c1)OCO2)N1CCCCC1`, the Potency result was “inactive”.

As for `CNCCCC12CCC(c3ccccc31)c1ccccc12`, the Potency is 17.4 µM (active) and 29.8 µM (active).

`O=[N+]([O-])c1ccc2c(c1)Cc1ccccc1-2`: the Potency entry was “inactive”. Take `CC(=O)CC/C=C(\C)CCC=C(C)C`: the Potency entry was “inactive”.

Turning to `O=C(OCc1ccccc1)c1ccccc1O`, the Potency entry was “inactive”. On to `Nc1ncn([C@@H]2O[C@H](CO)[C@@H](O)[C@H]2O)c(=O)n1`, for which the Potency entry is “inactive”. `O=Cc1ccccc1O`: the Potency entry is “inactive”. As for `c1ccc2sc(SSN3CCOCC3)nc2c1`, the Potency is 15.5 µM (active). Next, `Nc1ccc(Nc2ccccc2)cc1`: “inactive”.

For `CC(C(=O)O)c1cccc(C(=O)c2ccccc2)c1` (stereo not given), the Potency result was “inactive”. As for `CC(CCC(=O)O)(c1ccc(O)cc1)c1ccc(O)cc1`, the entry is “inactive”. For `O=C(c1ccccc1)c1ccc(O)cc1O`, the Potency entry is “inactive”. Next, `O=c1oc(=O)c2cc3c(=O)oc(=O)c3cc12`: “inactive”. Next, `Oc1ccc(O)cc1`: “inactive”; `CCCCC/C=C/C=C/C=O`: “inactive”; `Cn1cnc([N+](=O)[O-])c1Sc1ncnc2nc[nH]c12`: “inactive”. Next, `CCCC(=O)O`: “inactive”. With `c1cc(-c2ccncc2)ccn1`, the Potency entry was “inactive”.

Take `CC(C)Oc1ccc2c(=O)c(-c3ccccc3)coc2c1`: the Potency entry was “inactive”. Next, `O=C=Nc1ccc(Cc2ccc(N=C=O)cc2)cc1`: “inactive”; `O=C(/C=C/c1ccccc1)OCc1ccccc1`: “inactive”; `O=C(COc1ccc(Cl)cc1)N1CCN(Cc2ccc3c(c2)OCO3)CC1`: “inactive”.

Turning to `OC(CCl)CCl`, the Potency entry was “inactive”. Regarding `Cc1ccc2c(n1)Oc1ccc(C(C)C(=O)OCC(=O)N(C)C)cc1C2` (stereo not given), the Potency result was “inactive”. As for `CCCCc1oc2ccccc2c1C(=O)c1cc(I)c(OCCN(CC)CC)c(I)c1`, the figure is 22.1 µM (active) and 16.8 µM (active); as for `c1ccncc1`, “inactive”.
